Bioassay records from PubChem BioAssay.
Compounds with a hit are over-represented: about 4.7% of the library has one in this group of screens.
D1 potentiator = Potentiators of Human D1 Dopamine Receptor: qHTS; HEK293 TREx D1 cells, calcium flux, dopamine EC20 potentiation; D(1A) dopamine receptor (Homo sapiens), P21728; AID 504651, 2011; potentiation, % at 10 µM; 0.036% of 360,000 active; in the data active = potentiation above about 30%; note: 0% is about no effect
Target sequence (P21728 whole entry, looked up): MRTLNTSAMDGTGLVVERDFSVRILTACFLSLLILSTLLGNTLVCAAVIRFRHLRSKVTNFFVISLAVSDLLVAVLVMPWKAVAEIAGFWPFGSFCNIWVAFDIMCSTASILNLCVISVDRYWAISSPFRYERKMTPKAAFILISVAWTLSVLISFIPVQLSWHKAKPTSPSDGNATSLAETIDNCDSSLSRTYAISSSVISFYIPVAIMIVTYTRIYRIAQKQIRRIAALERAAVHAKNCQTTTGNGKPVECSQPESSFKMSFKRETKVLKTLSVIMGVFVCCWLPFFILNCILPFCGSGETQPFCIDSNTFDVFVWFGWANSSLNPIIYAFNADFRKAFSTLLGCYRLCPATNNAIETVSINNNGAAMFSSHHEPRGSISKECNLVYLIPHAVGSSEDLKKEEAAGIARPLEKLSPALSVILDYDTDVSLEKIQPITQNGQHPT
TRHR agonist = qHTS for Small Molecule Agonists and Allosteric Enhancers of Human TRH Receptor: Primary Screen for Agonists | Thyrotropin-releasing hormone receptor (Homo sapiens), P34981 | TRHR cells, calcium flux fluo-8, FDSS agonist mode | activation, % at 2 µM | 0.18% of 360,000 active; note: 0% is about no effect
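Read-out: compound-evoked intracellular calcium rise in TRHR cells, fluo-8 dye, kinetic FDSS fluorescence at 1 s/cycle following a 10-cycle baseline. Cells cultured overnight before dye loading (30 min–1.5 h, RT).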
D1 agonist = Allosteric Agonists of the Human D1 Dopamine Receptor: qHTS; D(1A) dopamine receptor (Homo sapiens), P21728; HEK293 T-REx D1 cells, calcium flux, agonist mode; activation, % at 2 µM; 1% of 360,000 active; AID 504660, 2011; note: 0% is about no effect
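Inducible HEK293 T-REx D1 cells, force-coupled to calcium signalling, were plated at 4000 cells/well with tetracycline and held overnight at 30 C. After no-wash calcium dye loading, compound-evoked calcium rise over 180 s flagged agonists.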
TRHR enhancer = qHTS for Small Molecule Agonists and Allosteric Enhancers of Human TRH Receptor: Primary Screen for Enhancers; Thyrotropin-releasing hormone receptor (Homo sapiens), P34981; TRHR cells, fluo-8 calcium fluorescence, EC20 TRH enhancement; enhancement, % at 2 µM; 0.66% of 360,000 active; in the data active = enhancement above about 30%; note: 0% is about no effect
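Enhancer read-out: after compound pinning and an initial kinetic agonist-mode read, an EC20 of TRH (10 nM final) was injected and fluo-8 calcium signal (Ex 480/Em 530) followed at 1 s/cycle for 100 cycles in TRHR-expressing cells.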
D1 antag = Antagonist of Human D 1 Dopamine Receptor: qHTS. D(1A) dopamine receptor (Homo sapiens), P21728. HEK293 TREx D1 cells, calcium flux, dopamine EC80; hits give low values. activity change, negative = inhibition, % at 10 µM. 3.2% of 360,000 active; in the data active = activity change below about -30%; note: % is set by controls: 0 for no effect and ±100 for the full control effect
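Cells carrying a force-coupled, tetracycline-inducible human D1 receptor report calcium flux. Each well gets a 10 s baseline, compound with 180 s monitoring, then an EC80 dopamine stimulus with a second 180 s kinetic read.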
* hit, by the source's call; . = not tested or not shown; ! = not confirmed by another sample. Cut-off read from the data, not from the text of the source, unless noted: active = activation above about 30%; inactive = the rest.

SMILES	D1 potentiator	TRHR agonist	D1 agonist	TRHR enhancer	D1 antag
CS(=O)(=O)c1oc(-c2ccc(F)cc2)nc1S(=O)(=O)c1ccc(Cl)cc1	-1.4	0.6	0.9	48.7*	-6.3
CCN(CC(=O)Nc1c(F)cccc1F)C(=O)c1ccc(COc2ccccc2)cc1	0.8	-0.6	0.8	-4.3	4.7
CCN(Cc1ccccc1)S(=O)(=O)c1ccc2c(c1)NC(=O)CS2	-5.7	0.4	8.2	-4.4	-35.9*
CC(=O)c1ccc(N2CCN(c3ccc(S(=O)(=O)NCCN(C)C)cc3[N+](=O)[O-])CC2)cc1	-2.5	2.9	17.1	1.1	-15.4
CCOC(=O)c1ccc(Nc2nc3ccccc3nc2NS(=O)(=O)c2ccc(Cl)cc2)cc1	-2.0	-0.4	15.1	-6.1	-40.4*
CCN1C(=O)/C(=C/c2ccc(N3CCCC3)cc2)NC1=S	10.5	110.6*	241.7*	17.8	-52.5*
NC(=O)CNC(=O)C1CCCc2c1[nH]c1ccc(Cl)cc21 (stereo not given)	3.9	0.6	1.9	-1.1	-4.5
Cc1cc(C(=O)N/N=C/c2c(C)[nH]c3ccccc23)n[nH]1	1.1	-0.6	2.7	0.7	-20.4
O=C(NC(=S)NCCC1=CCCCC1)c1cncc(Br)c1	-7.0	-0.2	-0.2	-1.6	-31.8*
Cn1c(SCc2c(F)cccc2Cl)nc2c(c1=O)SCC2	-8.2	-1.2	1.6	-8.0	-30.8*
CCCCCC(O)CCc1n[nH]c(=S)n1-c1ccccc1 (stereo not given)	-0.8	0.1	0.8	1.8	10.6
O=S(=O)(Nc1ccccc1)c1ccc(Oc2ncc(C(F)(F)F)cc2Cl)cc1	-1.7	2.7	31.6*	1.9	-3.3
CCC(=O)Nc1ccc(CC)cc1-c1nc2ccccc2n(CC(=O)Nc2cccc(OC)c2)c1=O	-0.7	-0.3	0.0	1.1	8.6
Cc1cc(OCCCn2c(CCNC(=O)C3CCCCC3)nc3ccccc32)ccc1Cl	-3.7	-1.8	44.3*	5.9	-29.9
CC(Sc1nc(C(F)(F)F)nc2ccccc12)C(=O)NC1CCCC1 (stereo not given)	1.1	-0.5	2.2	-2.5	9.5
C[C@H](C(=O)O)c1cccc(C(=O)c2ccccc2)c1	-3.0	-0.1	-1.0	9.0	-54.2*
COc1ccc(-c2cc3c(=O)n(CC(=O)Nc4cc(F)ccc4F)ccn3n2)cc1OC	0.8	0.1	-1.1	-0.3	-0.6
CC1(c2ccc([N+](=O)[O-])cc2)NC(=O)N(CC(=O)c2ccc3c(c2)OCO3)C1=O (stereo not given)	5.5	6.2	34.1*	-1.0	-6.8
C#CC[N+]1(CC#Cc2ccc(C#CC[N+]3(CC#C)CCOCC3)cc2)CCOCC1	-3.5	0.2	0.3	3.2	-81.4*
COP(=O)(OC)c1nc(-c2ccc([N+](=O)[O-])cc2)oc1N1CCCCC1	-6.1	12.1	49.2*	0.6	-3.1
CCc1ccc(Nc2nc3ccccc3nc2NS(=O)(=O)c2ccccc2)cc1	-4.8	0.5	17.1	-1.5	-48.6*
O=C(CS(=O)(=O)c1c[nH]c2ccccc12)N1CCCc2ccccc21	-3.4	-0.2	-2.2	-0.3	-49.9*
COC(=O)c1c(SCC(=O)Nc2ccccc2OC)[nH]c2ccccc2c1=O	-0.2	0.1	1.4	2.7	10.2
Cc1cccc(CNC(=O)C2CCN(S(=O)(=O)c3cccc4nonc34)CC2)c1	0.0	-0.5	0.0	-4.7	9.4
CCCN(C(=O)Nc1cn(CC(C)C)c(=O)c2ccccc12)c1ccc(F)cc1	5.5	-1.1	0.4	9.7	5.7
SMILES	D1 potentiator	TRHR agonist	D1 agonist	TRHR enhancer	D1 antag
CC(C)CNc1nc(NC(C)(C)C)nc(Oc2ccc(=O)n(-c3ccccc3)n2)n1	0.7	-1.2	-0.2	2.8	15.6
CCOc1ccccc1-n1nnc(-c2nc(-c3ccccc3C)no2)c1C	2.2	0.1	2.4	-8.6	1.4
CCc1ccccc1NC(=O)c1ccc(Cn2cc([N+](=O)[O-])cn2)cc1	-3.0	2.3	38.3*	1.6	-5.4
CC1CCN(CCOc2ccccc2-c2ccccc2)CC1	-6.0	0.0	2.2	10.2	-18.2
COc1cccc(NS(=O)(=O)c2ccc3[nH]cc(C(=O)NC4CC4)c(=O)c3c2)c1	-7.2	-0.1	-0.7	2.4	-5.6
Cc1ccccc1C(=O)NNC(=S)NC(=O)c1ccc(Cl)cc1Cl	15.7	44.5*	157.7*	-5.0	-52.2*
O=C(Nc1ccc(Cl)cc1Cl)c1cc(S(=O)(=O)N2CCN(c3ccccc3F)CC2)ccc1F	-0.3	0.6	-0.1	8.7	-4.6
CCCSC1=N/C(=C/c2ccsc2)C(=O)N1c1ccccc1	-13.4	1.0	12.6	-1.3	-38.3*
COc1ccc(C2C=C(c3ccc(C)cc3)Nc3ncnn32)cc1 (stereo not given)	-1.4	-0.6	-0.8	9.8	3.8
CCC(C)NC(=O)c1cccc(NC(=O)c2nsc3ccccc23)c1 (stereo not given)	-2.6	-0.1	1.6	0.8	-20.6
COCCNC(=O)CSc1cn(CC(=O)N2CCCCCC2)c2ccccc12	-2.6	0.2	0.2	-1.4	3.1
COc1ccc(S(=O)(=O)NC2CCc3ccccc32)cc1OC (stereo not given)	-5.2	0.2	10.8	-0.4	-37.2*
O=C(Cc1ccc2c(c1)OCCO2)N1CCN(S(=O)(=O)c2cccc(Cl)c2Cl)CC1	-5.6	0.9	12.7	-0.3	-27.8
Cc1cc(Cl)ccc1NC(=O)COC(=O)CCNS(=O)(=O)c1ccccc1	-1.9	-0.4	8.5	13.0	11.0
CC(C)CCNC(=O)CN1C(=O)COc2ccc(S(=O)(=O)N3CCOCC3)cc21	-7.3	-0.3	0.0	-16.5	-46.6*
Cc1cc(/C=N/NC(=O)c2ccncc2)c(C)n1-c1ccccc1	-5.3	-1.0	1.5	-6.4	-2.5
COc1ccc(C2CC(c3ccccc3)=NN2C(=O)CCC(=O)O)cc1 (stereo not given)	-3.5	1.2	2.1	32.8*	0.8
CCCc1c(C)c2ccccc2[nH]c1=O	-7.2	-0.6	0.5	40.8*	-5.7
CC(C)Cc1nn2c(=O)cc(COC(=O)c3ccc(NC(=O)CCc4ccccc4)cc3)nc2s1	-0.1	1.7	2.0	-1.9	3.8
